# Values without a mark were called inactive. Where a call stands in place of a potency, no number is given. The source made the active and inactive calls. Calls come from the whole dose curve.
# Biological target: Acetylcholinesterase (Homo sapiens) (UniProt P22303)
# Experiment: Acetylcholinesterase (AChE) small molecule antagonists: enzyme-based qHTS assay with human liver microsomes (AID 1347399); note: nearly all actives have a fitted effect of over 60% in size
# Details: Potency: qHTS inhibition; outcome: qHTS inhibition; series mostly up to 115 µM
# From the text: National Center for Advancing Translational Sciences [NCATS]
# Division of Preclinical Innovation [DPI]
# U.S. Environmental Protection Agency [EPA]
# National Institutes of Environmental Health Sciences [NIEHS]
# National Toxicology Program [NTP]
# U.S. Food and Drug Administration [FDA]
# Acetylcholinesterase (AChE) is the primary cholinesterase in the body that hydrolyzes a key neurotransmitter, acetylcholine. Inhibition of AChE activity can lead to neurotoxicity. The known inhibitors include organophosphorous pesticides (OP), chemical warfare agents, drugs, and various phytochemicals. Some compounds like OP compounds may need metabolic activation to be active AChE inhibitors. The cytochrome P450 (CYP) superfamily in the human microsomes is responsible for the metabolism of various endogenous and exogenous compounds.
# An enzyme-based assay with the recombinant human AChE, human liver microsomes and Amplite Colormetric acetylcholinesterase assay kit (AAT Bioquest, Sunnyvale, CA) was used to evaluate compounds in the Tox21 10K library that need metabolic activation for AChE inhibition. The assay uses 5, 5-dithiobis-(2-nitrobenzoic acid) (DTNB) to quantify the thiocholine produced from the hydrolysis of acetylthiocholine by AChE.
# Tox21 Assay Protocol Summary:
# For the enzyme-based AChE assay with microsomes addition, a mixture of human AChE (50 mU/mL) and human liver microsomes (0.25 mg/mL, final concentration) in 3 uL/well was dispensed into black, clear-bottom 1536-well plates using a Multidrop Combi dispenser (Thermo Scientific, MA). Then, 23 nL of compound or DMSO (vehicle control) was transferred into the assay plates by a Pintool Station (Wako Automation, CA). Following compound addition, 1 uL of NADPH (0.25 mg/mL, final concentration) was transferred to the assay plate by a Flying Reagent Dispenser (Beckman Coulter, CA). The plates were incubated for 30 min at 37 C and 5% CO2, followed by the addition of 4 uL of colorimetric detection cocktail solution (DTNB, acetylthiocholine) into each well using a Flying Reagent Dispenser (Beckman Coulter, CA) and then 10 min incubation at room temperature.
# Chain of Acetylcholinesterase (Homo sapiens) (P22303 whole entry, looked up): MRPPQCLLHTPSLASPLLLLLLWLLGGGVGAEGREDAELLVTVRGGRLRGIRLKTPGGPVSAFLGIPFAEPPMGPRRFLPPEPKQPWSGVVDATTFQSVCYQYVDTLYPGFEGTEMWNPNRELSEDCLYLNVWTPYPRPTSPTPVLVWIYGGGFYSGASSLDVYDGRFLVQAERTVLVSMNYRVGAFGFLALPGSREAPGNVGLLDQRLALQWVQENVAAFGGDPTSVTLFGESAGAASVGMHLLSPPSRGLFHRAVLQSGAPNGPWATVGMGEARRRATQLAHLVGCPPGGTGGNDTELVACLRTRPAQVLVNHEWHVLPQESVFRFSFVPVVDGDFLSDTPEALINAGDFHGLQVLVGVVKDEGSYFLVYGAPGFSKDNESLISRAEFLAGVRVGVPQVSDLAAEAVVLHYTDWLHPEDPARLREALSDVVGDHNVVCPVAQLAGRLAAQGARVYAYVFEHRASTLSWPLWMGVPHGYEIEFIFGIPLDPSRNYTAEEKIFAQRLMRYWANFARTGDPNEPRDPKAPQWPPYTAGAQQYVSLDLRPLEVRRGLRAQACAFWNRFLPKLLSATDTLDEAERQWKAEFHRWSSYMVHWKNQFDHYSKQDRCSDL
SMILES,Potency,"activity change, negative = inhibition"
CN1[C@@H]2CC[C@H]1CC(NC(=O)n1c(=O)[nH]c3ccccc31)C2 (stereo not given in full),inactive,–
CCCCCCCCCCCCC1CO1 (stereo not given),inactive,–
Cc1onc(-c2c(Cl)cccc2Cl)c1C(=O)N[C@@H]1C(=O)N2[C@@H]1SC(C)(C)[C@@H]2C(=O)O,inactive,–
CC(CC1c2ccccc2CCc2ccccc21)CN(C)C (stereo not given),inactive,–
CCCC(=O)OCC,inactive,–
CCCCOC(=O)CCCCCCCC(=O)OCCCC,inactive,–
CCCCCCCCCCCCSCCOCCO,inactive,–
Cc1oc2c(NC(=O)c3c(Cl)cccc3Cl)cccc2c1C(C)(C)O,inactive,–
CN(C)c1ccc(N=Nc2ccccc2C(=O)O)cc1,inactive,–
CN(C)CCC[C@@]1(c2ccc(F)cc2)OCc2cc(C#N)ccc21,inactive,–
O=C(CCN1CCN2CCCC2C1)N1c2ccccc2Sc2ccc(Cl)cc21 (stereo not given),–,1.34% [at 23.6 µM]
CCOC(=O)[C@H](CCc1ccccc1)N[C@@H](C)C(=O)N1Cc2cc(OC)c(OC)cc2C[C@H]1C(=O)O,inactive,–
COc1cc2nc(N3CCN(C(=O)c4ccco4)CC3)nc(N)c2cc1OC,–,-0.588% [at 23.6 µM]
CC(=O)CC(N)=O,inactive,–
O[C@@H](CNC[C@H](O)[C@H]1CCc2cc(F)ccc2O1)[C@@H]1CCc2cc(F)ccc2O1,inactive,–
Cc1nc(-c2ccccn2)ncc1C(=O)Nn1cc(C)c2cc(F)ccc21,inactive,–
O=C(OOC(=O)c1ccccc1)c1ccccc1,inactive,–
O=C(/N=N/C(=O)OCc1ccccc1)OCc1ccccc1,inactive,–
CCC(Cc1ccccc1)(C(=O)c1ccc(N2CCOCC2)cc1)N(C)C (stereo not given),inactive,–
CCc1cc(SCc2sc(-c3ccc(C(F)(F)F)cc3)nc2CN2CCN(c3ccc(OC)cc3)CC2)ccc1OCC(=O)O,inactive,–

SMILES,Potency,"activity change, negative = inhibition"
CCCN(CCc1cccs1)[C@H]1CCc2c(O)cccc2C1,inactive,–
CC[N+](C)(CC)CCOC(=O)C(O)(c1ccccc1)C1CCCCC1 (stereo not given),inactive,–
CC[C@@H](N)CO,inactive,–
CC(=O)OCC(C)OC(C)=O (stereo not given),inactive,–
C=CC/C=C/C/C=C/C/C=C/C,inactive,–
Cc1ccccc1N1C(=O)c2cc(S(N)(=O)=O)c(Cl)cc2NC1C (stereo not given),inactive,–
CC1(C)CCC(C)(C)c2cc(NC(=O)c3ccc(C(=O)O)cc3)ccc21,inactive,–
c1ccc(B(c2ccccc2)c2ccccc2)cc1,inactive,–
Clc1cccnc1,inactive,–
CC(=O)OC1C2(C)CCC(C2)C1(C)C (stereo not given),inactive,–
CCCCCCC(=O)OCC,inactive,–
CN1CCCN=C1COC(=O)C(O)(c1ccccc1)C1CCCCC1 (stereo not given),inactive,–
CCN(CC)CCOc1ccccc1C(=O)CCc1ccccc1,inactive,–
Cc1c(N)cccc1Cl,inactive,–
O=C1C=CCCC1,inactive,–
CC12CC3CC(C)(C1)CC(N)(C3)C2,inactive,–
N#CC1(N)CCCCC1,inactive,–
Nc1ccc(NCCO)c([N+](=O)[O-])c1,inactive,–
COc1cccc2c1C(=O)c1c(O)c3c(c(O)c1C2=O)C[C@@](O)(C(=O)CO)C[C@@H]3O[C@H]1C[C@H](N)[C@H](O[C@@H]2CCCCO2)[C@H](C)O1,inactive,–
N#CCCOCCC#N,inactive,–
